Hits are enriched below; roughly 4.7% of the tested compounds scored in any of these assays.
TRHR PAM: TRH receptor (human) allosteric enhancement; P34981; TRHR cells, fluo-8 calcium fluorescence, EC20 TRH enhancement; enhancement, % at 2 µM; 360,000 compounds, 0.66% hits; AID 493056; in the data active = enhancement above about 30%; note: 0% is about no effect
Target sequence (P34981 whole entry, looked up): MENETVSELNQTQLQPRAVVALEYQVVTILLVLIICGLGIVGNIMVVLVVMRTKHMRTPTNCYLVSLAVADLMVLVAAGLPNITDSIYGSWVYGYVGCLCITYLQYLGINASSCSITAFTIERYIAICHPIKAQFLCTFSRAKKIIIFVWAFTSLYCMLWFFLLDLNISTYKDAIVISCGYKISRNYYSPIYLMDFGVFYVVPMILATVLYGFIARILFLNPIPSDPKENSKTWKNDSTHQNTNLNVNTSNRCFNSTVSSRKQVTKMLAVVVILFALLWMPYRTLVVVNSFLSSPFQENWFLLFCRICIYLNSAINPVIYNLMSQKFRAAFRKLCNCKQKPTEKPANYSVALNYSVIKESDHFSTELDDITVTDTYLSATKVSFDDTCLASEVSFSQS
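TRHR-expressing cells loaded with fluo-8 calcium dye were read kinetically (ex 480/em 530) during compound addition, then stimulated with an EC20 of TRH (10 nM final). Enhancement of the Gq-mediated intracellular calcium response was scored.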
D1 ag: activates the human D1 dopamine receptor | HEK293 T-REx D1 cells, calcium flux, agonist mode | activation, % at 2 µM | AID 504660 | 360,000 compounds, 1% hits; note: 0% is about no effect
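Agonism was scored from calcium flux recorded over 180 s (1 read/s) after pintool compound addition, following a 10-cycle baseline. Cells were inducible force-coupled HEK293 TREx D1, plated overnight at 30 C and loaded with no-wash calcium dye.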
D1 antag: human D1 dopamine receptor antagonism. HEK293 TREx D1 cells, calcium flux, dopamine EC80; stronger effect = lower value. activity change, negative = inhibition, % at 10 µM. 360,000 compounds, 3.2% hits. AID 504652; in the data active = activity change below about -30%; note: % is set by controls: 0 for no effect and ±100 for the full control effect
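After overnight tetracycline induction at 30 C, force-coupled D1 HEK293 cells took up a no-wash calcium dye at room temperature. Compounds were added and monitored 180 s, and the response to EC80 dopamine was then recorded.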
D1 potentiator: human D1 dopamine receptor positive modulation. P21728. HEK293 TREx D1 cells, calcium flux, dopamine EC20 potentiation. potentiation, % at 10 µM. 360,000 compounds, 0.036% hits; in the data active = potentiation above about 30%; note: 0% is about no effect
TRHR agonist: agonists of human TRH receptor; P34981; TRHR cells, calcium flux fluo-8, FDSS agonist mode; activation, % at 2 µM; 360,000 compounds, 0.18% hits; AID 493084; note: 0% is about no effect
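Agonist-mode FDSS calcium read (Ex 480/Em 530, 1 s cycles) in 1536-well TRHR cells with fluo-8 dye, after 10-cycle baseline and 23 nL compound addition; TRH at EC20 (10 nM final) added afterwards for the enhancer phase.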
Numbers without * were called inactive. Cut-off read from the data, not from the text of the source, unless noted: active = activation above about 30%; inactive = the rest.

SMILES | TRHR PAM | D1 ag | D1 antag | D1 potentiator | TRHR agonist
CN(C)S(=O)(=O)c1ccc(NC(=O)CCNC(=O)c2ccc([N+](=O)[O-])cc2)cc1 | 0 | 2 | -16 | -7 | -1
ClC1(Cl)CC1CSc1nc2ccccc2[nH]1 (centres undefined) | 0 | 5 | -34* | -3 | -1
Cc1ccc(S(=O)(=O)N2CCN(C(=O)CCC(=O)NCc3cccc(C(F)(F)F)c3)CC2)cc1 | -7 | 3 | -20 | -3 | -1
N#CC1=C(N)Oc2cc(O)ccc2C1c1cccnc1 (centres undefined) | 7 | 2 | -3 | -7 | 0
O=C(Nc1c(C(=O)N2CCN(c3ccc(F)cc3)CC2)oc2ccccc12)c1c(F)cccc1F | 23 | 2 | -59* | -5 | -2
CCCn1c2ccccc2c2cnn(CC(=O)NCCCN3CCCC(C)C3)c(=O)c21 (centres undefined) | 6 | 2 | 4 | 0 | 0
Cc1ccc(NC(=O)c2ccc(OCc3c(C)noc3C)cc2)nc1 | 3 | 2 | 11 | -3 | 0
O=C(COc1ccccc1)Nc1c(C(=O)N2CCC(N3CCCCC3)CC2)oc2ccccc12 | 8 | 3 | 3 | -5 | 0
c1ccc(CNc2nc(N3CCN(Cc4ccccc4)CC3)nc3ccccc23)cc1 | 0 | 8 | -35* | -14 | 0
Cc1ccc(C)c(S(=O)(=O)N2CCN(C(=O)CCc3c[nH]c4ccccc34)CC2)c1 | 2 | 1 | -35* | -5 | 0
O=C(CNC(=O)c1cccc2ccccc12)OC(C(=O)Nc1cc(C(F)(F)F)ccc1Cl)c1ccccc1 (centres undefined) | -4 | -1 | 13 | 5 | 2
O=C(CNC(=O)c1ccc(Br)o1)NCC(=O)OCc1ccccc1 | 30* | 1 | 5 | -7 | 0
CCc1nc(SCC(=O)N2CCCC2)c2ccccc2n1 | 3 | 0 | -1 | -6 | 0
O=[N+]([O-])c1ccc(NC(=S)NCCc2ccccc2)cc1 | -4 | 16 | -37* | -8 | 1
COc1ccc(NC(=O)c2cccc3c(=O)c4c([nH]c23)CCCC4)cc1 | -2 | 7 | -33* | -4 | 0
Cc1ccccc1CS(=O)(=O)c1ncc(Cl)c(C(=O)Nc2nnc(C(C)C)s2)n1 | 0 | -1 | 8 | 3 | 0
COc1ccc2c(=O)c(Oc3ccc(C(=O)O)cc3)c(C(F)(F)F)oc2c1 | -12 | 3 | -30* | -7 | 0
CCOC(=O)c1[nH]c(C)c(CCC(=O)Nc2c(C)cc(C)cc2C)c1C | 5 | 6 | -7 | -3 | -1
CCOC(=O)CSc1nc2sc3c(c2c(=O)n1-c1ccc(OC)cc1)CCN(C)C3 | -3 | 5 | -8 | -3 | 1
Cc1ccc(CONC(=O)c2ccc(C)cc2)cc1 | 4 | 1 | -30* | -5 | -2
CN(C)CCNC(=O)c1ccc(COc2ccc(Cl)cc2Cl)cc1 | -6 | 95* | -64* | -18 | 15
COC(=O)c1ccc(C(=O)OC)c(NC(=O)CN(C)Cc2ccccc2)c1 | 31* | 10 | -9 | -1 | 1
O=C(CCCOc1ccccc1)Nc1nncs1 | -2 | 3 | -35* | -3 | -1
CCOC(=O)c1cnc2cc(C(F)(F)F)ccc2c1N1CCN(c2cccc(Cl)c2)CC1 | 5 | 3 | -16 | 1 | -3
Nc1ccccc1C(=O)/C=C/c1ccc2c(c1)OCO2 | 4 | 0 | -35* | -4 | -1
SMILES | TRHR PAM | D1 ag | D1 antag | D1 potentiator | TRHR agonist
CCCOC1CCCN(C(=O)c2cc(COc3c(F)cccc3F)on2)C1 (centres undefined) | 5 | 1 | 7 | 2 | 0
C=C(C)CSc1nc2sc3c(c2c(=O)n1-c1ccccc1)CCC(C)C3 (centres undefined) | -1 | -1 | -4 | -1 | -1
O=C1C2CC=CCC2C(=O)N1c1ncn[nH]1 (centres undefined) | 2 | 3 | 0 | -1 | -1
Cc1cccc(NC(=S)NCc2ccc3c(c2)OCO3)c1C | 1 | -1 | 4 | 0 | 0
COc1ccc(C2C(C(=O)c3cccs3)=C(O)C(=O)N2c2nnc(C)s2)cc1OC (centres undefined) | 8 | 77* | 3 | -5 | 193*
CCc1cccc(OCCCn2ccnc2)c1 | 0 | 6 | -32* | -2 | 0
CC1CCCCN1C(=O)C1CCN(c2nc(-c3ccccc3)nc3c2CCC3)CC1 (centres undefined) | 39* | 4 | 1 | -2 | -1

Source: PubChem
